compound: C#CCNC(=O)CCSSCCC(=O)NCCc1ccc(C=O)c(C=O)c1; assay: lysine labeling ratio R10:1 (500 µM / 50 µM probe), SILAC-ABPP in living cells; higher = lower intrinsic lysine reactivity toward the probe, active = 2 or less; details: HeLa; probe concentrations 500 vs 50 µM
In short: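 In PBS at room temperature, living HeLa cells grown with SILAC light or heavy labels were treated with 50 µM or 500 µM of an alkyne-tagged, disulfide-linked lysine probe, with label swaps in both directions. Analysis was by LC-MS/MS on a TIMS-TOF Pro after click to biotin-azide, neutravidin capture and DTT release. For each lysine, R is the median across forward and reverse replicates of the filtered median high-probe/low-probe MS1 peptide ratio, capped at 20.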

UniProt P62316, sequence (P62316 whole entry): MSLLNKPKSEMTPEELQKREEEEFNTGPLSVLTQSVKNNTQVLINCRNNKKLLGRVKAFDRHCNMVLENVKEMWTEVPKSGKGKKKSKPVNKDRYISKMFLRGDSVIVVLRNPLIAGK
UniProt Q9UQ80, sequence (Q9UQ80 whole entry): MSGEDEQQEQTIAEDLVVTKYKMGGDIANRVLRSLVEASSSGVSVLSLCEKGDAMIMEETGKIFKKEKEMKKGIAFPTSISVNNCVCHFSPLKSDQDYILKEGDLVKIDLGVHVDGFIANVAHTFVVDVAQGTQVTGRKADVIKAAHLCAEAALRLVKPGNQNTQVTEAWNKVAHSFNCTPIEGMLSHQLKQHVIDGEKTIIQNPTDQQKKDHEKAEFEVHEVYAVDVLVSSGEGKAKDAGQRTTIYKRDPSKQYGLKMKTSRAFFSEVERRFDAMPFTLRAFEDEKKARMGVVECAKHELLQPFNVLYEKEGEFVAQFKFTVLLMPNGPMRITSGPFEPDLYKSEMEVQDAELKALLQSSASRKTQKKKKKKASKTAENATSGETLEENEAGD
UniProt Q8WWI1, sequence (Q8WWI1 whole entry): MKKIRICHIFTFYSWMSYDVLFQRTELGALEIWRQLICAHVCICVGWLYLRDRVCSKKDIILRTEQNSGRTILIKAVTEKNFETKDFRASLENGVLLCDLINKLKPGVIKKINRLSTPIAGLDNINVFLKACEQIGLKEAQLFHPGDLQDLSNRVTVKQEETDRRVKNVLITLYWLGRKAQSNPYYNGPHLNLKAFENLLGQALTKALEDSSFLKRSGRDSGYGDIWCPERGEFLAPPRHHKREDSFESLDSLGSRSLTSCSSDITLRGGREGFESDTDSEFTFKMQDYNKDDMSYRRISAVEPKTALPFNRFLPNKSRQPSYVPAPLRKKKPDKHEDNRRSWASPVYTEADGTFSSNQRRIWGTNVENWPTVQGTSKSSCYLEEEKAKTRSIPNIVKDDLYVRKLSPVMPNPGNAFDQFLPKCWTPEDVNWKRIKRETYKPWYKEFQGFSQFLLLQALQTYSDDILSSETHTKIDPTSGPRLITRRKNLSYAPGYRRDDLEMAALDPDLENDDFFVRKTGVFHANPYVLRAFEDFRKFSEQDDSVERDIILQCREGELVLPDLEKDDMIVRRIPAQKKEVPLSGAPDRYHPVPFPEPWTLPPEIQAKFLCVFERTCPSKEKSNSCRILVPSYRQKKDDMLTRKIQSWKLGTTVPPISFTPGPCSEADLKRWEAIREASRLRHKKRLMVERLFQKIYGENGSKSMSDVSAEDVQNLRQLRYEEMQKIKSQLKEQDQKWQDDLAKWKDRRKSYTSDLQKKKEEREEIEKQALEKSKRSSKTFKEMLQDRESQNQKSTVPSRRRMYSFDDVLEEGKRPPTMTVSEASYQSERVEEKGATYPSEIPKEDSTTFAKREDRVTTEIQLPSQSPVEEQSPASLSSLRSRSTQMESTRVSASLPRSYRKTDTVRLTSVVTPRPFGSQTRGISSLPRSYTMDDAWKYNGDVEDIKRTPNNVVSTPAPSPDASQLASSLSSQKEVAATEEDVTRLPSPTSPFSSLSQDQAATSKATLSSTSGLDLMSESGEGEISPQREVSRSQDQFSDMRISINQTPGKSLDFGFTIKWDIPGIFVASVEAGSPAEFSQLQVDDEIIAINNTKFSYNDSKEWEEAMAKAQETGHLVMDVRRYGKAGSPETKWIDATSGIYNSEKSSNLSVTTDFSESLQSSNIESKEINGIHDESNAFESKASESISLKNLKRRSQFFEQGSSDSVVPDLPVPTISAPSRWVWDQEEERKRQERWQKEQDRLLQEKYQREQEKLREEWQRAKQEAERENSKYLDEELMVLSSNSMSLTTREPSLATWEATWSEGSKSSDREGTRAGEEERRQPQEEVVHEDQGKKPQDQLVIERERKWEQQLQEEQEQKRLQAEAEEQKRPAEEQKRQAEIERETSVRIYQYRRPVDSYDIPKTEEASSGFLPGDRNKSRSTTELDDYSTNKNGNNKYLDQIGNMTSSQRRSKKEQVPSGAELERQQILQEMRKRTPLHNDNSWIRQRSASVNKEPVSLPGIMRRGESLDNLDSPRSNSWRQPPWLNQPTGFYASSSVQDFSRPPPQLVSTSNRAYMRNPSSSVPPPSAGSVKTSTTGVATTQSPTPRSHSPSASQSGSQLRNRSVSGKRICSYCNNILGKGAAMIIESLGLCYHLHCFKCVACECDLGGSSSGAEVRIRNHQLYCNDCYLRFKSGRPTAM
UniProt Q9NV96, sequence (Q9NV96 whole entry): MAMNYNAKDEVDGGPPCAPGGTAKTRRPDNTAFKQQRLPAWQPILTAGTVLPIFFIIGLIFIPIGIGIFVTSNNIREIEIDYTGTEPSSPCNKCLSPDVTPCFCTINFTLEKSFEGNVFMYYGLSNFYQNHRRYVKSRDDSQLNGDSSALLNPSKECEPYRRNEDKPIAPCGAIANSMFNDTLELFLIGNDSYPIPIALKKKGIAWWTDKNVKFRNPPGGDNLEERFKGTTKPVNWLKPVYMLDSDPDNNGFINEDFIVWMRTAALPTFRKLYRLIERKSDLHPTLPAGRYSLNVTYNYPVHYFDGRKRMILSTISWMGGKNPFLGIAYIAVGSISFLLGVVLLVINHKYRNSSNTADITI
UniProt Q9Y490, sequence (Q9Y490 whole entry): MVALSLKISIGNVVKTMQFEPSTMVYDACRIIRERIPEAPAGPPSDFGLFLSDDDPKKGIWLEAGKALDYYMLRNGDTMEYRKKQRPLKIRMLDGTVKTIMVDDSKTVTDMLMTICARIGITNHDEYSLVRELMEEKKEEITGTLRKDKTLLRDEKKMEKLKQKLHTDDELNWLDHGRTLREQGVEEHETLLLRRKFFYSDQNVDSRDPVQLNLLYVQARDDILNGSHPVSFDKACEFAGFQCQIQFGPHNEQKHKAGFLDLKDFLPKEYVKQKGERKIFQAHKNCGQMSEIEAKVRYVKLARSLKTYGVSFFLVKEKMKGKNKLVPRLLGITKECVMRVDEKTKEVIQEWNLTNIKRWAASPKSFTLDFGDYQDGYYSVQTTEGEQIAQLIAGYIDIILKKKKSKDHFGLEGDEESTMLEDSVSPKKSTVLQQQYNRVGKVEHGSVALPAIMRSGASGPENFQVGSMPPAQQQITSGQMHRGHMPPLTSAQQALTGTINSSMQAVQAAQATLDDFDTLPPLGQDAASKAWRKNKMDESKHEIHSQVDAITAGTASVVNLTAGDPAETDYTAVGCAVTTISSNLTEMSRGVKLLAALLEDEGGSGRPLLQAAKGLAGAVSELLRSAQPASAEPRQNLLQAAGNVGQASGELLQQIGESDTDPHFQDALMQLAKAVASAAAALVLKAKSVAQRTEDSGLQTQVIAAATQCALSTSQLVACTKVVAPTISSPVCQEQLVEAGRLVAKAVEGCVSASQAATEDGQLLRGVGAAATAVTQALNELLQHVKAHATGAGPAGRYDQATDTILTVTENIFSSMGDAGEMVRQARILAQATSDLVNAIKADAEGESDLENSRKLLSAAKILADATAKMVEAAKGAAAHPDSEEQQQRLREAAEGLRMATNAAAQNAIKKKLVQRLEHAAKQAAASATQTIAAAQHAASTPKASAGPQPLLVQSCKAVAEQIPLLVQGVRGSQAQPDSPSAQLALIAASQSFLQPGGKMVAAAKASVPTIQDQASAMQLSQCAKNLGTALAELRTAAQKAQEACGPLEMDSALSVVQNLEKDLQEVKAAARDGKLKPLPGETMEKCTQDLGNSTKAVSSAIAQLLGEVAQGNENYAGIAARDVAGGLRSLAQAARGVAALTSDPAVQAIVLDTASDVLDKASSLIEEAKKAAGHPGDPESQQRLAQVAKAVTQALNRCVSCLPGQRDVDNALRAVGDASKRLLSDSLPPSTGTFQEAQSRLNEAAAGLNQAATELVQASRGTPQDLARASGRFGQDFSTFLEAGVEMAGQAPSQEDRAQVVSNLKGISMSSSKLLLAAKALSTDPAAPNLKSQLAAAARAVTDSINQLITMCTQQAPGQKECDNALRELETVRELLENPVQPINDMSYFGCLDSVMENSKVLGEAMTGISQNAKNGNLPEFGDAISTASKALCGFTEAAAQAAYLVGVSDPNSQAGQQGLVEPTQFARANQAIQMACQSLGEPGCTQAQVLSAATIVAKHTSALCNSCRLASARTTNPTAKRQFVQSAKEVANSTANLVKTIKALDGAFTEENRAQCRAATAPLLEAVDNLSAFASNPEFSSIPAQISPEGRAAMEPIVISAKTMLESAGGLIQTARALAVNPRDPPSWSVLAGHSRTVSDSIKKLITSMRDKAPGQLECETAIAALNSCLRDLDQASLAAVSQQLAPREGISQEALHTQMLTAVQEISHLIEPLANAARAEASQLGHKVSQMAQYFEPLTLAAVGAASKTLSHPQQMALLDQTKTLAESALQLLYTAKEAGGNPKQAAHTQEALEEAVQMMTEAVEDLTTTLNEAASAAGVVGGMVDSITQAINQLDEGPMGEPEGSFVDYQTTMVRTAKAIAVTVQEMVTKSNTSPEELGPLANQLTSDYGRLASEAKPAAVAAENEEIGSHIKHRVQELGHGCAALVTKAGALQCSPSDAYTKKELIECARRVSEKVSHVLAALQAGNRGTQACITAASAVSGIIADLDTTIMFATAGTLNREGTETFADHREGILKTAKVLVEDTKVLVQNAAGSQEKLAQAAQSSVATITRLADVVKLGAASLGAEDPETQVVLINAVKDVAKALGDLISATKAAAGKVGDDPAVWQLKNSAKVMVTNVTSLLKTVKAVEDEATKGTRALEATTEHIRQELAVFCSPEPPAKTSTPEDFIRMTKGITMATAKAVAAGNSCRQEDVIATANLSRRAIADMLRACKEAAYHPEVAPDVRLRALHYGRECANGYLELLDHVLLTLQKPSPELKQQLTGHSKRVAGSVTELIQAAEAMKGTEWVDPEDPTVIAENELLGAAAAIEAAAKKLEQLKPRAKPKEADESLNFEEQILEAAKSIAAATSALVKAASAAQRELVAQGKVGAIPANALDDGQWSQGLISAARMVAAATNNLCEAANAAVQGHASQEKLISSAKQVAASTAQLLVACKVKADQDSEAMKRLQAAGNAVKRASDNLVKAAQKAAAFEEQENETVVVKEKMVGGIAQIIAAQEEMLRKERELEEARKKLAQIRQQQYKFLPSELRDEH

Lysine labeling ratio R10:1, active:
HMGN2 (lysine site: K16) (UniProt P05204) 1.78
PA2G4 (lysine site: K287) (UniProt Q9UQ80) 0.997
VPS35 (lysine site: K515) (UniProt Q96QK1) 1.25
UniProt P50281 (lysine site: K337) 1.7

Lysine labeling ratio R10:1, inactive:
UniProt Q12884 (lysine site: K334) 3.23
TLN1 (lysine site: K875) (UniProt Q9Y490) 7.4
UniProt P25705 (lysine site: K230) 2.24
UniProt Q6NZI2 (lysine site: K137) 3.08
UniProt P62913 (lysine site: K178) 3.2
UniProt P62316 (lysine site: K118) 6.15
TMEM97 (lysine site: K130) (UniProt Q5BJF2) 3.33
TMEM30A (lysine site: K155) (UniProt Q9NV96) 2.09
PABPC1 (lysine site: K512) (UniProt P11940) 3.06
GANAB (lysine site: K269) (UniProt Q14697) 2.12
FAT4 (lysine site: K2561) (UniProt Q6V0I7) 2.59
LMO7 (lysine site: K1264) (UniProt Q8WWI1) 4.64
UniProt P62854 (lysine site: K113) 7.15

— the supplement of paper PMC11001985
